Test in all cases: NCI-60 one-dose screen, 48 h (100 = growth as untreated, 0 = no growth, -100 = all killed)
Conditions in all cases: 10 µM unless noted

Experiment [1] deals with SR leukemia.
Experiment [2] concerns RPMI-8226 leukemia.
Experiment [3] concerns OVCAR-8 ovarian.
Experiment [4] deals with OVCAR-5 ovarian.
Experiment [5] concerns OVCAR-4 ovarian.
Experiment [6] deals with SK-OV-3 ovarian.
Experiment [7] has as its system IGROV1 ovarian.
Experiment [8] deals with OVCAR-3 ovarian.
The subject of experiment [9] is HS 578T breast.
The test system of experiment [10] is NCI/ADR-RES ovarian.
The subject of experiment [11] is BT-549 breast.
The test system of experiment [12] is MDA-MB-435 melanoma.
The test system of experiment [13] is SW-620 colon.
In experiment [14] the test system is MCF7 breast.
Experiment [15] relates to HCT-116 colon.
The subject of experiment [16] is HCC-2998 colon.
Experiment [17] deals with KM12 colon.
Experiment [18] relates to T-47D breast.

Compounds without any hit were thinned out: in the full panel of roughly 83,000, 20% have a hit.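 Single-dose data. Exposure time 48 hours. Values below 10 considered active.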 Values without a mark were called inactive. Calls of active or inactive are those of the source.

We go through eight compounds from PubChem BioAssay (NCI).

On to `S=C1CC(=S)NC(=S)N1`, for which the growth in experiment [1] is 109%; in [2], 122%; in [3] it was 104%; in experiment [4], 110%; in [5], 99%; in [6], 111%. The growth in experiment [7] is 96.7%; in [8], 116%; in experiment [9], 101%; in [10], 105%; in experiment [11] it was 110%; in experiment [12], 112%. Further, the growth in experiment [13] is 98.2%; in experiment [14], 94.1%; in [15], 105%; in experiment [16], 104%; in experiment [17] it was 98.9%.
Consider `O=C(NNC(=O)N1c2ccccc2C=Cc2ccccc21)c1ccc2ccccc2c1`, for which the growth in experiment [1] is 87.2%; in experiment [2], 96.7%; in experiment [3] it was 94.9%; in experiment [4] it was 91.3%; in experiment [5], 91.8%; in experiment [6], 110%. Also, the growth in [7] was 102%; in experiment [8], 101%; in experiment [9], 101%; in [10], 93%; in experiment [18], 87.4%; in [12], 103%. Besides, the growth in [13] was 101%; in experiment [14], 86%; in experiment [15], 103%; in [16], 102%; in [17], 98.6%.
On to `O=[N+]([O-])c1cc(S(=O)(=O)Oc2ccccc2)ccc1Cl`, for which the growth in experiment [1] is 1.34% (active); in experiment [2] it was 17%; in experiment [3], 40.7%; in [4] it was 66.8%; in [5], -28.4% (active); in experiment [6], 102%. Further, the growth in experiment [7] is -78.2% (active); in experiment [8], -94.7% (active); in experiment [9], -7.12% (active); in experiment [10] it was 46.6%; in experiment [11], 30.2%; in [12] it was 19.1%. The growth in [13] was 23.5%; in experiment [14], -64.3% (active); in experiment [15], -54.8% (active); in experiment [17], -71.8% (active).
Take `CC(=O)Nc1nc(N)nc(NC(C)=O)c1N=O`: the growth was 100% in experiment [1]; 118% in [2]; 109% in experiment [3]; 108% in experiment [4]; 127% in [5]; 103% in experiment [6]. In addition, the growth is 131% in [7]; 99.7% in experiment [8]; 104% in experiment [9]; 97.2% in experiment [10]; 110% in [18]; 104% in [11]. For the same compound, the growth was 101% in experiment [13], 108% in [14], 84% in [16] and 111% in experiment [17].
For `COc1cc(/C=C/C(=O)N2CCN(C(=O)/C=C/c3cc(OC)c(OC)c(OC)c3)CC2)cc(OC)c1OC`, the growth in experiment [1] was 75.2%; in experiment [2], 98.6%; in experiment [3], 96.4%; in [4] it was 111%; in [5] it was 103%; in [6] it was 116%. The growth was 111% in [7]; 117% in experiment [8]; 98.8% in experiment [9]; 113% in experiment [10]; 88.1% in experiment [11]; 115% in experiment [12]. Further, the growth was 105% in [13]; 113% in [14]; 98.3% in experiment [15]; 102% in experiment [16]; 115% in experiment [17].
Turning to `c1ccc(Nc2nc(Nc3ccccc3)nc(Nc3ccccc3)n2)cc1`, the growth in experiment [1] was 69.8%; in experiment [2], 74.5%; in [3], 92.2%; in experiment [4], 97.1%; in [5], 81.2%; in [6], 92.7%. In addition, the growth is 62.5% in experiment [7]; 96.4% in [8]; 107% in experiment [9]; 77.9% in experiment [10]; 71.9% in [18]; 114% in experiment [11]. Besides, the growth in experiment [12] is 89.7%; in experiment [13], 88.9%; in experiment [15], 82%; in experiment [16], 85.6%; in experiment [17] it was 84.4%.
With `Clc1ccccc1-c1nc2ccccc2[nH]1`, the growth in [1] is 116%; in experiment [2] it was 74%; in [3], 106%; in experiment [4], 54.4%; in experiment [5] it was 96.9%; in experiment [6] it was 103%. In addition, the growth in experiment [7] is 108%; in experiment [8] it was 102%; in [9], 113%; in [10], -4.71% (active); in experiment [18], 89.3%; in experiment [12], 103%. Moreover, the growth in experiment [13] is 94.6%; in experiment [14], 82.8%; in [15], 78.6%; in experiment [16], 70.9%; in experiment [17], 97.5%.
With `Cc1ccc2nc(Cl)cc(=O)n2c1`, the growth in [1] is 97.8%; in experiment [2], 96.1%; in experiment [3] it was 117%; in experiment [4] it was 94%; in experiment [5], 117%; in [6], 102%. Moreover, the growth was 123% in experiment [7]; 135% in [8]; 93.7% in experiment [9]; 117% in [10]; 102% in [11]; 106% in experiment [12]. Besides, the growth was 108% in experiment [13]; 107% in experiment [14]; 105% in experiment [15]; 121% in experiment [16]; 107% in experiment [17].
